# PubChem BioAssay (EPA / NIEHS)
# Inconclusive results are not listed. Active and inactive are the calls of the source. Rule for the calls, unless noted: active = hit-call score of the fitted dose curve at least 0.9, where 1 is the maximum; inconclusive = response in the unintended direction; inactive = score below 0.9.
# Experiments:
# [1] = biological target: rat Vasopressin 1 Receptor (V1), Avpr1a (gene 25107) (UniProt P30560); experiment: NVS_GPCR_rV1: NovaScreen (NVS) G Protein-Coupled Receptor Assay for rat Vasopressin 1 Receptor (V1) (AID 2283316)
# Sequence of rat Vasopressin 1 Receptor (V1), Avpr1a (gene 25107) (P30560 whole entry, looked up): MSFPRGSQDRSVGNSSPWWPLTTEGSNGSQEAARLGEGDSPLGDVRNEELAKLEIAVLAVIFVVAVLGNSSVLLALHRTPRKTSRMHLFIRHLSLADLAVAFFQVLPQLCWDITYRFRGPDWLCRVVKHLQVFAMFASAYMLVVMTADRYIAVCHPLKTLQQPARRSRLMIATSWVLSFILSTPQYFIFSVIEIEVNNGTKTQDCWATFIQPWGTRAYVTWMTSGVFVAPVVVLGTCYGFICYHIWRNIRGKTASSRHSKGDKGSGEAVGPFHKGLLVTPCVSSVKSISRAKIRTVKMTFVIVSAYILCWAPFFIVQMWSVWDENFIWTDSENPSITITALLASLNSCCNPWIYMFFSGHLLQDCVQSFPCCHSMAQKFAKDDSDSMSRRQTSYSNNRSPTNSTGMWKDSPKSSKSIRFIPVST
# In short: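 Radioligand binding on rat liver membranes, 1.5 h incubation, filter-based scintillation counting. Single 25 uM screen in duplicate; chemicals meeting threshold (e.g. 30% inhibition) run in concentration-response up to 50 uM.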
# [2] = biological target: rat Glutamate, AMPA Site (AMPA), Gria1 (gene 50592) (UniProt P19490); experiment: NVS_LGIC_rAMPA: NovaScreen (NVS) Ligand-Gated Ion Channel Assay for rat Glutamate, AMPA Site (AMPA) (AID 2283324)
# Sequence of rat Glutamate, AMPA Site (AMPA), Gria1 (gene 50592) (P19490 whole entry, looked up): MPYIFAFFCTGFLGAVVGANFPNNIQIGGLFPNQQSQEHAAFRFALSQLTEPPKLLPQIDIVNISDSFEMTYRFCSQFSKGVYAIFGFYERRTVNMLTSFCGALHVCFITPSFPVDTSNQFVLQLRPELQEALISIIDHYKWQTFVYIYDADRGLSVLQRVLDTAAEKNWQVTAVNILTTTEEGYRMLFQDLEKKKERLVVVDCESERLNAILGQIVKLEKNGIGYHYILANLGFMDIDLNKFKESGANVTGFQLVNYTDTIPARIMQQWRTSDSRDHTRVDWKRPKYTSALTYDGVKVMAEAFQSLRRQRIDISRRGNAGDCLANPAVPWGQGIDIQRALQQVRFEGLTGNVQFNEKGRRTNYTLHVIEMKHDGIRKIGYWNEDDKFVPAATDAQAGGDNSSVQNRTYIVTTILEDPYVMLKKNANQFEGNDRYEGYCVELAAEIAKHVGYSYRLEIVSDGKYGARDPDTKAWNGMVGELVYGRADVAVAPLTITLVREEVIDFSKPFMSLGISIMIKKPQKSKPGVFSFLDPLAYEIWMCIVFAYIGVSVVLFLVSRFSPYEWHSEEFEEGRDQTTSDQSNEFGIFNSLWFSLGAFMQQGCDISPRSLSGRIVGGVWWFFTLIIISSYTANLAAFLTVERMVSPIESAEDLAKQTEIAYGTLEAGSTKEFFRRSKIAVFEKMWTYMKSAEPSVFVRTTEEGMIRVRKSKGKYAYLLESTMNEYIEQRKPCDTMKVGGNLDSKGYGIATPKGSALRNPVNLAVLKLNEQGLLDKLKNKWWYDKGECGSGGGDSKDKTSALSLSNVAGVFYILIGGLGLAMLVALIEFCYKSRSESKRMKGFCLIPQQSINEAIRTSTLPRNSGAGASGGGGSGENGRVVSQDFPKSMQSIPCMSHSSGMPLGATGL
# In short: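 Rat forebrain membranes; radioligand binding read 1 h after dosing by filtration and scintillation counting. Duplicate single-point screen at 25 uM, then concentration-response to 50 uM for threshold hits (e.g. 30% inhibition); loss of signal vs DMSO.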
# [3] = biological target: human Serotonin, 5-Hydroxytryptamine Receptor 3 (5HT3), HTR3A (gene 3359) (UniProt P46098); experiment: NVS_LGIC_h5HT3: NovaScreen (NVS) Ligand-Gated Ion Channel Assay for human Serotonin, 5-Hydroxytryptamine Receptor 3 (5HT3) (AID 2283325)
# Sequence of human Serotonin, 5-Hydroxytryptamine Receptor 3 (5HT3), HTR3A (gene 3359) (P46098 whole entry, looked up): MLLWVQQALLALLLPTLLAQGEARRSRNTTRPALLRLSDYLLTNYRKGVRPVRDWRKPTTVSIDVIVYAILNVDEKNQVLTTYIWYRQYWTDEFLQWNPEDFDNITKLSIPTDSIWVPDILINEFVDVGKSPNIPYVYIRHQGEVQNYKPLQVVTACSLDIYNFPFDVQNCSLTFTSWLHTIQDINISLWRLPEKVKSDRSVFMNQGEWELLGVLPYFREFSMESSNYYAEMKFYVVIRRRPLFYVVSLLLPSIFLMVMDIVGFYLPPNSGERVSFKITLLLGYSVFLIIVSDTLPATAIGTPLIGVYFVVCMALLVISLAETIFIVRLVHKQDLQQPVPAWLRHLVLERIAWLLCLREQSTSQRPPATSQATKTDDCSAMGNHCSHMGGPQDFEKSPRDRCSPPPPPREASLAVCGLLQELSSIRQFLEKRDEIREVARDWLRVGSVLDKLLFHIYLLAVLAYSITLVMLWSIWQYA
# In short: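 Radioligand displacement binding to human 5-HT3 from HEK293 membranes, read by filter-based scintillation counting after 1 h. Screen at 25 uM in duplicate; chemicals passing threshold were retested in concentration-response up to 50 uM.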
# [4] = biological target: human Peripheral-type Benzodiazepine Receptor (PBR), TSPO (gene 706) (UniProt P30536); experiment: NVS_MP_hPBR: NovaScreen (NVS) Membrane Protein Assay for human Peripheral-type Benzodiazepine Receptor (PBR) (AID 2283331);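 note: hits reduce radioligand binding relative to DMSO baseline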
# Sequence of human Peripheral-type Benzodiazepine Receptor (PBR), TSPO (gene 706) (P30536 whole entry, looked up): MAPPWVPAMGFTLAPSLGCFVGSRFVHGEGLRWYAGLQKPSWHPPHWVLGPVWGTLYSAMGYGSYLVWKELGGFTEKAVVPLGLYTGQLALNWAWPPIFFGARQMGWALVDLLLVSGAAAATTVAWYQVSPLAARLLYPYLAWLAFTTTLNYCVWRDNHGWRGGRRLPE
# In short: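 Scintillation counts of filter-bound radioligand served as read-out after 1 h chemical dosing of human colonic membrane preparations. Activity was scored as signal loss against DMSO; initial duplicates at 25 uM, confirmatory concentration series afterward.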
# [5] = biological target: rat Peripheral-type Benzodiazepine Receptor (PBR), Tspo (gene 24230) (UniProt P16257); experiment: NVS_MP_rPBR: NovaScreen (NVS) Membrane Protein Assay for rat Peripheral-type Benzodiazepine Receptor (PBR) (AID 2283335)
# Sequence of rat Peripheral-type Benzodiazepine Receptor (PBR), Tspo (gene 24230) (P16257 whole entry, looked up): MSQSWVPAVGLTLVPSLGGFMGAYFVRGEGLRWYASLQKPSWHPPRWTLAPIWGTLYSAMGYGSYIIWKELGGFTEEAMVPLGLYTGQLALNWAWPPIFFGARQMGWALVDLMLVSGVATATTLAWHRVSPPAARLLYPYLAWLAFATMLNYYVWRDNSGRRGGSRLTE
# In short: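 Radioligand displacement, rat kidney membrane prep, 1 h exposure, filter-based scintillation read; DMSO baseline, loss-of-signal scored. Primary screen at 25 uM in duplicate, actives followed up in concentration series.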
# [6] = biological target: bovine Gamma-Aminobutyric Acid Type A Receptor BDZ, alpha 5 site (GABARa5), GABRA5 (gene 523515) (UniProt Q08E50); experiment: NVS_LGIC_bGABARa5: NovaScreen (NVS) Ligand-Gated Ion Channel Assay for bovine Gamma-Aminobutyric Acid Type A Receptor BDZ, alpha 5 site (GABARa5) (AID 2283323)
# In short: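 Radioligand competitive displacement binding on bovine hippocampal membranes, read 1 hr after dosing by filter-based scintillation counting. Primary screen at 25 uM in duplicate; actives (e.g. ≥30% inhibition) then run in concentration-response up to 50 uM.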
# [7] = biological target: rat Gamma-Aminobutyric Acid Type A Receptor, Non-Selective (GABAR-NonSelective), Gabra1 (gene 29705) (UniProt P62813); experiment: NVS_LGIC_rGABAR_NonSelective: NovaScreen (NVS) Ligand-Gated Ion Channel Assay for rat Gamma-Aminobutyric Acid Type A Receptor, Non-Selective (GABAR-NonSelective) (AID 2283326)
# Sequence of rat Gamma-Aminobutyric Acid Type A Receptor, Non-Selective (GABAR-NonSelective), Gabra1 (gene 29705) (P62813 whole entry, looked up): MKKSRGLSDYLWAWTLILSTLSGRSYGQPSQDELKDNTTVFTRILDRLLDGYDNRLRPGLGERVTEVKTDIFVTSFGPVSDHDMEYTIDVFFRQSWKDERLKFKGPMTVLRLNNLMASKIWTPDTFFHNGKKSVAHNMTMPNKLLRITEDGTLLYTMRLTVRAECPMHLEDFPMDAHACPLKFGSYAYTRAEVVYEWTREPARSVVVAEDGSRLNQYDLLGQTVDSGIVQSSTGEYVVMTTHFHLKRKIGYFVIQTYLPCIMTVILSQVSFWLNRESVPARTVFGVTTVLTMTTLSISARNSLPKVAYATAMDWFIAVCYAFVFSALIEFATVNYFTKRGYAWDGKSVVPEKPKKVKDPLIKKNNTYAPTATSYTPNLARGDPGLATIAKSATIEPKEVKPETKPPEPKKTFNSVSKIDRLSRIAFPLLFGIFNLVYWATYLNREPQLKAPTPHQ
# In short: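 Radioligand displacement on rat whole-brain extract, 1 h, filter scintillation readout; signal loss fitted versus DMSO. Primary screen in duplicate at 25 uM; hits (e.g. ≥30% inhibition) retested in concentration-response up to 50 uM.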
# [8] = biological target: Glutamate receptor ionotropic, kainate 1 (Rattus norvegicus) (UniProt P22756); experiment: NVS_IC_rKAR: NovaScreen (NVS) Ion Channel Assay for rat Kainic Acid Receptors (KAR) (AID 2283334; active = hit-call score of the fitted dose curve at least 0.9, where 1 is the maximum; inactive = score below 0.9)
# Sequence of Glutamate receptor ionotropic, kainate 1 (Rattus norvegicus) (P22756 whole entry, looked up): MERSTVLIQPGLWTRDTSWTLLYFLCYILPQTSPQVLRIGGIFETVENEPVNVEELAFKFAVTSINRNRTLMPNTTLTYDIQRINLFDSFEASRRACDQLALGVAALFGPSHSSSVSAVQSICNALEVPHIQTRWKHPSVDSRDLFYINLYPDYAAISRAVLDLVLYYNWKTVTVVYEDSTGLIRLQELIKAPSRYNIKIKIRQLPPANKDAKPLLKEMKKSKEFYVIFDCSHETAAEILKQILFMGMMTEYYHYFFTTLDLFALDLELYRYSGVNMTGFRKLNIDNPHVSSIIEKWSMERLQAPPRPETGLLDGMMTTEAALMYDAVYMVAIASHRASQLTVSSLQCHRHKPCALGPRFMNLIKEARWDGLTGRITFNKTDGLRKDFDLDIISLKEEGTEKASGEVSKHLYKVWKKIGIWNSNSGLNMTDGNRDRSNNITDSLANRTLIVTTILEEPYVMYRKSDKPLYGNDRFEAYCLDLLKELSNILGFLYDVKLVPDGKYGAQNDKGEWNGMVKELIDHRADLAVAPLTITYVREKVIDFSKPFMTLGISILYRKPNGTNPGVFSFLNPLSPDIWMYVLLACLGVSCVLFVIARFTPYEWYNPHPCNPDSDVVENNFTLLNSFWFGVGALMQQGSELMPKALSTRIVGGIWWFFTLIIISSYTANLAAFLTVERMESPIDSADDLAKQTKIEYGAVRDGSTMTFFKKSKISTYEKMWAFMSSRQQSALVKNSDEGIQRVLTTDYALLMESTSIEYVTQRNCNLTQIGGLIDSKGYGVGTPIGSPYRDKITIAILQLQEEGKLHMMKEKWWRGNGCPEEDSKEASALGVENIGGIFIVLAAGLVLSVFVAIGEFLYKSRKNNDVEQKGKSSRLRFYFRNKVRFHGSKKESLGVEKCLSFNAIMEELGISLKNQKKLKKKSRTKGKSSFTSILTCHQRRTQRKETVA
# In short: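 Radioligand displacement binding using rat forebrain membranes, 1 h incubation, filter-based scintillation counting. Screened in duplicate at 25 uM, with actives retested in concentration-response up to 50 uM; fitted against DMSO.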
# [9] = biological target: Small conductance calcium-activated potassium channel protein 1 (Rattus norvegicus) (UniProt P70606); experiment: NVS_IC_rKCaCh: NovaScreen (NVS) Ion Channel Assay for rat Potassium Channel, Ca2+ Act., VI (KCaCh) (AID 2283336)
# Sequence of Small conductance calcium-activated potassium channel protein 1 (Rattus norvegicus) (P70606 whole entry, looked up): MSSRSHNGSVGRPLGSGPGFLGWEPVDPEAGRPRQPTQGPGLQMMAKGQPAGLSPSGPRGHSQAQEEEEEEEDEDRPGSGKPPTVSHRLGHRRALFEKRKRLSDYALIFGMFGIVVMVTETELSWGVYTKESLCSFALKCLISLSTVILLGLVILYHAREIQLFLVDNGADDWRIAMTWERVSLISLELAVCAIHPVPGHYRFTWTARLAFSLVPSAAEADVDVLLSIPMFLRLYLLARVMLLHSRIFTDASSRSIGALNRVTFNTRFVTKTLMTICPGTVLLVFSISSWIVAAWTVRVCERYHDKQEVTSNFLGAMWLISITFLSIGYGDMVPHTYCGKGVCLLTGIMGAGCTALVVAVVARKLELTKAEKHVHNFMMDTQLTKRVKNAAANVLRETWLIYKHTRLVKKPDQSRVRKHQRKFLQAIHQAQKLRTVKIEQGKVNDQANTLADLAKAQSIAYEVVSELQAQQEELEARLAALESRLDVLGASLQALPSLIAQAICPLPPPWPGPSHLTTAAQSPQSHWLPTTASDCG
# In short: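 Radioligand binding to rat forebrain membranes, cell-free, read 1 hour after dosing by filter-based scintillation counting. Compounds first run in duplicate at 25 uM, actives then in concentration series; loss of signal vs DMSO indicates displacement.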
# [10] = biological target: Voltage-gated inwardly rectifying potassium channel KCNH2 (Homo sapiens) (UniProt Q12809); experiment: NVS_IC_hKhERGCh: NovaScreen (NVS) Ion Channel Assay for human Potassium Channel ERG (KhERGCh) (AID 2283333)
# In short: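 Cell-free radioligand competition binding on hERG protein extracted from CHO cells, read by filter-based scintillation counting 0.75 h after dosing. Primary screen at 25 uM in duplicate, actives followed in concentration series. Signal loss fitted versus DMSO.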
# [11] = biological target: rat Thyrotropin Releasing Hormone Receptor (TRH), Trhr (gene 25570) (UniProt Q01717); experiment: NVS_GPCR_rTRH: NovaScreen (NVS) G Protein-Coupled Receptor Assay for rat Thyrotropin Releasing Hormone Receptor (TRH) (AID 2283329);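 note: hit means lower bound tracer signal versus DMSO baseline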
# In short: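 Cell-free radioligand binding on rat forebrain membranes; bound tracer measured by filter-based scintillation counting 4 hours after dosing. Loss of signal versus DMSO baseline indicates displacement; primary screen at 25 uM in duplicate, actives then run in concentration series.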
# [12] = biological target: rat Opioid Receptor, Non-selective Binding, Oprm1 (gene 25601) (UniProt P33535); experiment: NVS_GPCR_rOpiate_NonSelective: NovaScreen (NVS) G Protein-Coupled Receptor Assay for rat Opioid Receptor, Non-selective Binding (AID 2283318)
# Sequence of rat Opioid Receptor, Non-selective Binding, Oprm1 (gene 25601) (P33535 whole entry, looked up): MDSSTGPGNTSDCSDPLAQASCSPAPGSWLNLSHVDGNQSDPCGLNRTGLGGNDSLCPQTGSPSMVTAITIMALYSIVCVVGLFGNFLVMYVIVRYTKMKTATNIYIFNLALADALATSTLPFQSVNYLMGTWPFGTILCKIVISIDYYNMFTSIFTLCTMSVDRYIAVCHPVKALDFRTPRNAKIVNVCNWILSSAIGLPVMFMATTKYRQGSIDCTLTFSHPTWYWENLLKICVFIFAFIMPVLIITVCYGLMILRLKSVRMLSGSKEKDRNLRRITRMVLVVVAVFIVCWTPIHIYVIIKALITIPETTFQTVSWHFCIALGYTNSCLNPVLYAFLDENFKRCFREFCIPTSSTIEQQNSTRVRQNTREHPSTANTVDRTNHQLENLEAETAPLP
# In short: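 Rat forebrain membranes, cell-free radioligand binding with filter-based scintillation counting, read 1.5 h after dosing. Primary screen in duplicate at 25 uM; actives retested in concentration series. Loss of signal versus DMSO baseline scored.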
# [13] = NVS_IC_rCaDHPRCh_L: NovaScreen (NVS) Ion Channel Assay for rat Calcium Channel, Type L, Dihydropyridine Site (CaDHPRCh_L) (AID 2283320)
# In short: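 Radioligand binding to dihydropyridine site on rat cortical membranes, filter-based scintillation counting, 1 h after dosing. Screened in duplicate at 25 uM; actives rerun in concentration-response up to 50 uM. Loss of signal versus DMSO baseline.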
# [14] = biological target: Sodium channel protein type 1 subunit alpha (Rattus norvegicus) (UniProt P04774); experiment: NVS_IC_rNaCh_site2: NovaScreen (NVS) Ion Channel Assay for rat Sodium Channel, Site 2 (NaCh) (AID 2283322);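 note: hit means loss of radioligand binding signal relative to DMSO so AC50 marks displacement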
# In short: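 Membranes: rat forebrain. Format: competitive radioligand displacement, filter separation, scintillation readout, 1 h exposure. Primary screen in duplicate at 25 uM; actives retested in concentration series.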
# [15] = biological target: human Androgen Receptor (AR), AR (gene 367) (UniProt P10275); experiment: NVS_NR_hAR: NovaScreen (NVS) Nuclear Receptor Binding Assay for human Androgen Receptor (AR) (AID 2283332)
# In short: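 Radioligand competitive binding, scintillation read-out, in cell-free extract from LnCAP, measured 20 h after dosing. Screened first in duplicate at 25 uM, then concentration series for actives; activity fitted against DMSO.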
# [16] = NVS_IC_rCaBTZCHL: NovaScreen (NVS) Ion Channel Assay for Calcium Channel, Type L, Benzothiazepine Site (CaBTZCHL) (AID 2283337)
# In short: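 Competitive displacement of a site-specific radioligand from rat cortex membranes, measured as signal loss against DMSO baseline by filter radiodetection after 1.5 h. Single-point 25 uM primary screen.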
# [17] = biological target: bovine Gamma-Aminobutyric Acid Type A Receptor Agonist (GABAR Agonist), GABRA1 (gene 780973) (UniProt P08219); experiment: NVS_LGIC_bGABAR_Agonist: NovaScreen (NVS) Ligand-Gated Ion Channel Assay for bovine Gamma-Aminobutyric Acid Type A Receptor Agonist (GABAR Agonist) (AID 2283338)
# Sequence of bovine Gamma-Aminobutyric Acid Type A Receptor Agonist (GABAR Agonist), GABRA1 (gene 780973) (P08219 whole entry, looked up): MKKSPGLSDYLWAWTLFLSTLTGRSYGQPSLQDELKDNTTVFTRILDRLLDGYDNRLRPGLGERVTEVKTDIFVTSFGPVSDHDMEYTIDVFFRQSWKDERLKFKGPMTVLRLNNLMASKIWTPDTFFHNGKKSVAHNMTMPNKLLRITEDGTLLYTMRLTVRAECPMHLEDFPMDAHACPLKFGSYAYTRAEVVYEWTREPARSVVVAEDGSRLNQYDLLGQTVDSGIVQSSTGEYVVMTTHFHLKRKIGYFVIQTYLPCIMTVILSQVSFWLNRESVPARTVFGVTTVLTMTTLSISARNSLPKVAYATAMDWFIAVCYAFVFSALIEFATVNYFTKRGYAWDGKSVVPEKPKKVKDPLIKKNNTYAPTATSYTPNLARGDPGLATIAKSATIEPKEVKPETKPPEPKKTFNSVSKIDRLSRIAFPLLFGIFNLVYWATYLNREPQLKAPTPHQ
# In short: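 Radioligand binding to bovine cerebellar membranes in agonist format, read by filter-based scintillation counting after 1 h. Primary screen in duplicate at 25 uM, with actives followed in concentration series. Gain of signal versus DMSO.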
# [18] = biological target: rat Glutamate, NMDA Agonist Site (GluNMDA), Grin1 (gene 24408) (UniProt P35439); experiment: NVS_LGIC_rGluNMDA_Agonist: NovaScreen (NVS) Ligand-Gated Ion Channel Assay for rat Glutamate, NMDA Agonist Site (GluNMDA) (AID 2283327)
# In short: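 Rat forebrain membranes, radioligand binding in the agonist-site protocol; 1 h after dosing; filter-based scintillation counting. Single-concentration duplicate screen at 25 uM, then concentration-response up to 50 uM for actives; gain-of-signal vs DMSO.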
# NCBI gene 24521 = experiment: NVS_IC_rKATPCh: NovaScreen (NVS) Ion Channel Assay for rat Potassium Channel, ATP-Sensitive (KATPCh) (AID 2283319)
# In short: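 Rat cortical membranes; radioligand binding at ATP-sensitive K channel site, filter-based scintillation counting 2 h after dosing. Single-point duplicate screen at 25 uM, hits rerun in concentration-response up to 50 uM; loss of signal versus DMSO.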
# [19] = biological target: human Constitutive Androstane Receptor (CAR), NR1I3 (gene 9970) (UniProt Q14994); experiment: NVS_NR_hCAR_Agonist: NovaScreen (NVS) Nuclear Receptor Binding Assay for human Constitutive Androstane Receptor Agonism (CAR) (AID 2283328)
# In short: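 Cell-free TR-FRET binding readout with extracted human CAR protein, read 1 h after dosing. Gain of signal fitted against DMSO baseline. Single-concentration duplicates at 25 uM, then concentration-response up to 50 uM for actives.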
compound,measurement,setting,value
CCN(CC)C(=S)SSC(=S)N(CC)CC,AC50,[1],15.6 µM (active)
same,outcome,[2],inactive
same,outcome,[3],inactive
same,AC50,[4],3.21 µM (active)
same,AC50,[5],0.31 µM (active)
CCOc1ccc2[nH]cc(C(=O)NCc3ccccc3)c(=O)c2n1,AC50,[6],0.0253 µM (active)
same,outcome,[7],inactive
O=C(O)c1cccc(C[C@@H]2COc3ccc(OCc4nc5cc(F)ccc5s4)cc3[C@@H]2O)c1,outcome,[8],inactive
CC1(C)C(=O)N(Cl)C(=O)N1Cl,outcome,[9],inactive
CCCCN1C(=O)[C@@H]([C@H](O)C2CCCCC2)NC(=O)C12CCN(Cc1ccc(Oc3ccc(C(=O)O)cc3)cc1)CC2,outcome,[10],inactive
CCCCCCCCCCCCCCCCOS(=O)(=O)O,AC50,[3],17.3 µM (active)
c1ccc2cc3ccccc3cc2c1,outcome,[4],inactive
OCC(CO)(CO)CO,outcome,[11],inactive
OC(CCl)CCl,AC50,[7],4.96 µM (active)
CCCC(CCC)C(=O)O,outcome,[7],inactive
C=CCc1cc(S(=O)(=O)c2ccc(O)c(CC=C)c2)ccc1O,AC50,[12],13.1 µM (active)
same,AC50,[13],8.51 µM (active)
same,AC50,[14],22.5 µM (active)
same,AC50,[15],6.16 µM (active)
same,outcome,[8],inactive
same,outcome,[16],inactive
Cc1nccn1-c1ccc(Sc2cccc(C3(C(N)=O)CCOCC3)c2)cc1,outcome,[12],inactive
same,AC50,[14],17.7 µM (active)
same,outcome,[16],inactive
NC(=O)N1c2ccccc2C=Cc2ccccc21,outcome,[14],inactive
same,AC50,[7],4.66 µM (active)
same,outcome,[17],inactive
CC(=O)c1ccccc1,outcome,[17],inactive
CCCCCCCCCC,AC50,[1],25 µM (active)
same,outcome,[14],inactive
same,outcome,[2],inactive
same,outcome,[18],inactive
OCc1ccccc1,outcome,[9],inactive
Cc1ccc(S(=O)(=O)NC(=O)NN2CCCCCC2)cc1,AC50,NCBI gene 24521,3.58 µM (active)
CC(C)C(=O)Nc1ccc([N+](=O)[O-])c(C(F)(F)F)c1,outcome,[4],inactive
same,AC50,[5],4.95 µM (active)
same,outcome,[16],inactive
c1ccc2c(c1)-c1cccc3c1c-2cc1ccccc13,outcome,[3],inactive
CCCCCCCCN(C)C,outcome,[16],inactive
Cc1nc(-c2ccccn2)ncc1C(=O)Nn1cc(C)c2cc(F)ccc21,outcome,[19],inactive
same,outcome,[9],inactive
CCc1ccc(O)c(C(C)(C)C)c1,outcome,[17],inactive
